The record followed here is PubChem BioAssay.

Molecules are shown by their SMILES. The source made the active and inactive calls. How the calls were made is not given here.

The nature of this experiment: hESC survival regulators, cell-based (AID 493140).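 Further: cells exposed to compounds for four days before counting.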 As to conditions: human embryonic stem cell survival screen; stronger effect = higher value.
In the case of `CC(C)(C)NC(=O)[C@H]1CC[C@H]2[C@@H]3CC[C@H]4NC(=O)C=C[C@]4(C)[C@H]3CC[C@]12C`, the survival is 7 (inactive). Regarding `CN1[C@@H]2CC[C@H]1CC(OC(=O)C(O)c1ccccc1)C2` (some centres not stated), the survival was 24.7 (inactive). As for `Oc1ccc(OCc2ccccc2)cc1`, the survival is 3.58 (inactive).

Consider `CCCCN(CCCC)CCC(O)c1cc2c(Cl)cc(Cl)cc2c2cc(C(F)(F)F)ccc12` (configuration not stated), for which the survival was 1.5 (inactive). In the case of `O=C(O)[C@@H]1[C@H]2C[C@H]3c4[nH]c5ccccc5c4CCN3C[C@@H]2CC[C@@H]1O` it was 2.42 (inactive). In the case of `Nc1ccc(S(=O)(=O)Nc2ccc(Cl)nn2)cc1` it was 5.17 (inactive); in that of `CCCOc1ccc(C(=O)OCCN(CC)CC)cc1N`, 5.92 (inactive).

In the case of `CCOC(=O)NNc1nncc2ccccc12`, the survival is 22 (inactive).

In the case of `CC1CC(OC(=O)C(O)c2ccccc2)CC(C)(C)N1C` (configuration not stated), the survival was 2.33 (inactive). In the case of `O=C(O)/C=C/c1ccc(Cn2ccnc2)cc1` it was 12.1 (inactive). In the case of `O=C(CCCCC(=O)Nc1c(I)cc(I)c(C(=O)O)c1I)Nc1c(I)cc(I)c(C(=O)O)c1I`, the survival was 5.33 (inactive). Turning to `COc1ncnc(NS(=O)(=O)c2ccc(N)cc2)c1OC`, the survival was 14.8 (inactive). Turning to `COc1cc(OC)c(C(=O)CCCN2CCCC2)c(OC)c1`, the survival was 9.58 (inactive). For the compound `CCCc1c(OCCCCc2nn[nH]n2)ccc(C(C)=O)c1O`, the survival is 110 (inactive). In the case of `CC(C)(C(=O)c1cccnc1)c1cccnc1`, the survival was 5 (inactive). For the compound `COC(=O)C1=C(C)NC(C)=C(C(=O)OC(C)C)C1c1cccc2nonc12` (configuration not stated), the survival is 16.1 (inactive). For the compound `CCc1c(C)[nH]c2c1C(=O)C(CN1CCOCC1)CC2` (configuration not stated), the survival was 6.5 (inactive).
